PubChem BioAssay
The source made the active and inactive calls.

Assay: JC-1 mitochondrial signal, unstimulated HepG2 cells – cell-based, JC-1 fluorescence, 24 h, 100 nL compound, profiling panel (AID 1167)
Conditions: HepG2 mitochondrial potential, higher = more signal
Further: test concentration not given here.

| SMILES | z-score |
| --- | --- |
| CN1C(=O)C2C=CC(C(O)C3CC=CCC3)N(N(c3ccccc3)c3ccccc3)C2C1=O (configuration not stated) | -0.77 |
| N#Cc1ccc(NN2C(C(O)C(c3ccccc3)c3ccccc3)C=CC3C(=O)N(c4ccccc4)C(=O)C32)cc1 (configuration not stated) | 0.913 |
| O=C1N[C@@H](Cc2ccccc2)C(=O)N2[C@@H]1C[C@@H](C(=O)O)[C@H]2c1cccc(OCCO)c1 | 1.3 |
| COC(=O)[C@@]1(Cc2ccc(F)cc2)[C@H]2c3cc(C(=O)N(C)C)n(Cc4cc(F)c(F)c(F)c4)c3C[C@H]2CN1C(=O)c1ccccc1 | 0.345 |
| COc1ccc([Si](C)(C)[C@H]2[C@H](CC(=O)N3Cc4ccccc4C[C@H]3CO)O[C@@]3(C(=O)N(Cc4cccc(N5CCC5=O)c4)c4ccccc43)[C@@H]2C)cc1 | 0.419 |
| CC1CC/C=C\[C@H]2OC34C=CCN(C(C)(C)C)C(=O)[C@H]3N(CCO)C(=O)[C@@H]4C2C(=O)O1 (some centres not stated) | -0.669 |
| CC(C)=CCN[C@H](CO)c1ccccc1 | -0.416 |
| CC(C)C[C@@H]1NC(=O)[C@@H]2C[C@H](C(=O)NCc3ccc(F)cc3)[C@H](c3cccc(OCCO)c3)N2C1=O | 1.9 |
| COC(=O)[C@@]1(Cc2ccc(F)cc2)[C@H]2c3cc(C(=O)N4CCCC4)n(Cc4ccc(S(C)(=O)=O)cc4)c3C[C@H]2CN1C(=O)c1ccccc1 | 2.11 |
| Cc1ccc(S[C@]2(C(=O)NCCCN(C)C)CC(=O)N(Cc3cc(C(F)(F)F)cc(C(F)(F)F)c3)[C@@H]2c2ccc(CO)cc2I)cc1 | -0.547 |
| O=C1C[C@@](C(=O)NCCN2CCOCC2)(c2ccc([N+](=O)[O-])cc2)[C@@H](c2ccc(CO)cc2I)N1CC12CC3CC(CC(C3)C1)C2 | -2.72 |
| CCCC=C(CCC)[C@@H](NC(=O)c1cccs1)c1ccc(C(F)(F)F)cc1 | 1.34 |
| CCOC(=O)C[C@H]1[C@H](OC(=O)c2ccc(C(=O)c3ccccc3)cc2)[C@@H](NC(=O)c2ccccc2)c2cc(OCCCO)ccc2N1C(=O)c1ccc2ccccc2n1 | 1 |
| COC(=O)[C@@]1(CCC(=O)OC(C)(C)C)N=C(c2ccc(OCCCO)cc2)O[C@H]1c1ccccc1N=[N+]=[N-] | -0.429 |
| CCOC(=O)C[C@H]1[C@H](OC(=O)c2cc3ccccc3oc2=O)[C@@H](NC(=O)c2ccccc2)c2cc(OCCCO)ccc2N1C(=O)c1ccc2ccccc2n1 | -0.314 |
| C=CCNC(=O)[C@@H]1[C@H]2C(=O)O[C@H](c3ccccc3)[C@H](c3ccccc3)N2[C@H](c2ccc(O)cc2)[C@@]12C(=O)N(C(=O)OCCOC)c1ccc(C#CCNC(N)=O)cc12 | -0.194 |
| C=CCNC(=O)[C@H]1[C@@H]2C(=O)O[C@@H](c3ccccc3)[C@@H](c3ccccc3)N2[C@@H](c2ccccc2OCCO)[C@]12C(=O)Nc1ccc(C#CCC(C(=O)OC)C(=O)OC)cc12 | -0.64 |
| CCOC(=O)C1=CC[C@@H](c2ccccc2)N(S(=O)(=O)c2ccc(C)cc2)[C@H]1c1ccccc1C | 2.59 |
| O=C1O[C@H](c2ccccc2)[C@H](c2ccccc2)N2[C@H]1[C@@H](C(=O)N1CCCCCCC1)[C@]1(C(=O)Nc3ccc(C#CCCO)cc31)[C@H]2c1ccccc1OCCO | 0.42 |
| C=C(C(=O)CC[C@@H](OC(=O)c1cccnc1)c1ccccc1OCCO)C(C)C | -1.17 |
| O=C1C2C=CC(C(O)Cc3ccccc3)N(n3cnnc3)C2C(=O)N1Cc1ccccc1 (configuration not stated) | -0.532 |
| O=C1[C@@]23C=C(Br)[C@H](C[C@@H]2CCOC3)[C@@]12CO2 | -1.08 |
| COC(=O)[C@@]1(Cc2ccc(OC)cc2)[C@H]2c3cc(C(=O)N(C)C)n(C)c3C[C@H]2CN1C(=O)c1ccccc1 | 2.66 |
| COCCOC(=O)N1C(=O)[C@@]2(c3cc(C#CCNC(N)=O)ccc31)[C@H](C(=O)N1CCN(c3ncccn3)CC1)[C@H]1C(=O)O[C@H](c3ccccc3)[C@H](c3ccccc3)N1[C@@H]2c1ccc(OCCO)cc1 | -2.07 |
| COCCCNC(=O)[C@@H]1c2ccccc2C(=O)N(Cc2ccccc2Cl)[C@H]1c1ccc(CO)cc1 | 2.87 |
| C=CC[C@]1(C(=O)NCCCOC)N=C(c2ccc(OCCCO)cc2)O[C@H]1c1ccccc1CN=[N+]=[N-] | 1.76 |

Assay: JC-1 mitochondrial signal, unstimulated adipocytes – cell-based, JC-1 fluorescence, 3T3-L1 adipocytes, 24 h, 100 nL compound, profiling panel (AID 1168)
Conditions: JC-1 mitochondrial fluorescence, higher = more signal, called active from +8 up or from −8 down

| SMILES | z-score |
| --- | --- |
| COc1ccc(C#Cc2ccc3c(c2)[C@]2(C(=O)N3)[C@H](c3ccccc3OCCO)N3[C@H](c4ccccc4)[C@H](c4ccccc4)OC(=O)[C@H]3[C@@H]2C(=O)Nc2nc3ccccc3s2)cc1 | 2.29 (inactive) |
| COCCCNC(=O)[C@@]1(C)c2ccccc2C(=O)N(C(C)C)[C@H]1c1ccc(CO)cc1 | 0.304 (inactive) |
| COc1cc2c(cc1OC)CN(C(=O)[C@@H]1[C@H]3C(=O)O[C@H](c4ccccc4)[C@H](c4ccccc4)N3[C@H](c3ccc(O)cc3)[C@@]13C(=O)Nc1ccccc13)CC2 | 0.382 (inactive) |
| COc1cccc(-c2cccc(=O)o2)c1 | 0.236 (inactive) |
| COCCOC(=O)N1C(=O)[C@@]2(c3ccccc31)[C@H](c1ccc(O)cc1)N1[C@H](c3ccccc3)[C@H](c3ccccc3)OC(=O)[C@H]1[C@@H]2C(=O)Nc1nc2ccccc2s1 | -1.17 (inactive) |
| O=C1O[C@@H](c2ccccc2)[C@@H](c2ccccc2)N2[C@@H](c3ccccc3OCCO)[C@]3(C(=O)Nc4ccccc43)[C@@H](C(=O)Nc3nc4ccccc4s3)[C@H]12 | 3.87 (inactive) |
| CCCC[C@H]1OB(O)C[C@H]2C1=C(COC)Cn1c(=O)n(-c3ccccc3)c(=O)n12 | -0.199 (inactive) |
| C=C(COC)C(=O)CC[C@@H](OC(C)=O)c1ccc(CO)o1 | 0.195 (inactive) |
| O=C1C[C@@](C(=O)NCC(F)(F)F)(c2ccc([N+](=O)[O-])cc2)[C@@H](c2ccc(CO)cc2I)N1C1CCCCC1 | -0.226 (inactive) |
| COCCOC(=O)N1C(=O)[C@@]2(c3cc(C#CCC(C(=O)OC)C(=O)OC)ccc31)[C@H](C(=O)Nc1nc3ccccc3s1)[C@H]1C(=O)O[C@H](c3ccccc3)[C@H](c3ccccc3)N1[C@@H]2c1ccccc1OCCO | 0.803 (inactive) |
| CN1C(=O)C2C=CC(C(O)C3CC=CCC3)N(N(c3ccccc3)c3ccccc3)C2C1=O (configuration not stated) | -0.339 (inactive) |
| N#Cc1ccc(NN2C(C(O)C(c3ccccc3)c3ccccc3)C=CC3C(=O)N(c4ccccc4)C(=O)C32)cc1 (configuration not stated) | -0.435 (inactive) |
| O=C1N[C@@H](Cc2ccccc2)C(=O)N2[C@@H]1C[C@@H](C(=O)O)[C@H]2c1cccc(OCCO)c1 | -1.49 (inactive) |
| COC(=O)[C@@]1(Cc2ccc(F)cc2)[C@H]2c3cc(C(=O)N(C)C)n(Cc4cc(F)c(F)c(F)c4)c3C[C@H]2CN1C(=O)c1ccccc1 | -1.26 (inactive) |
| COc1ccc([Si](C)(C)[C@H]2[C@H](CC(=O)N3Cc4ccccc4C[C@H]3CO)O[C@@]3(C(=O)N(Cc4cccc(N5CCC5=O)c4)c4ccccc43)[C@@H]2C)cc1 | 0.465 (inactive) |
| CC1CC/C=C\[C@H]2OC34C=CCN(C(C)(C)C)C(=O)[C@H]3N(CCO)C(=O)[C@@H]4C2C(=O)O1 (some centres not stated) | -0.354 (inactive) |

| SMILES | z-score |
| --- | --- |
| CC(C)=CCN[C@H](CO)c1ccccc1 | 0.476 (inactive) |
| CC(C)C[C@@H]1NC(=O)[C@@H]2C[C@H](C(=O)NCc3ccc(F)cc3)[C@H](c3cccc(OCCO)c3)N2C1=O | 0.0605 (inactive) |
| COC(=O)[C@@]1(Cc2ccc(F)cc2)[C@H]2c3cc(C(=O)N4CCCC4)n(Cc4ccc(S(C)(=O)=O)cc4)c3C[C@H]2CN1C(=O)c1ccccc1 | -1.3 (inactive) |
| Cc1ccc(S[C@]2(C(=O)NCCCN(C)C)CC(=O)N(Cc3cc(C(F)(F)F)cc(C(F)(F)F)c3)[C@@H]2c2ccc(CO)cc2I)cc1 | 0.669 (inactive) |
| O=C1C[C@@](C(=O)NCCN2CCOCC2)(c2ccc([N+](=O)[O-])cc2)[C@@H](c2ccc(CO)cc2I)N1CC12CC3CC(CC(C3)C1)C2 | 0.981 (inactive) |
| CCCC=C(CCC)[C@@H](NC(=O)c1cccs1)c1ccc(C(F)(F)F)cc1 | -0.229 (inactive) |
| CCOC(=O)C[C@H]1[C@H](OC(=O)c2ccc(C(=O)c3ccccc3)cc2)[C@@H](NC(=O)c2ccccc2)c2cc(OCCCO)ccc2N1C(=O)c1ccc2ccccc2n1 | 1.76 (inactive) |
| COC(=O)[C@@]1(CCC(=O)OC(C)(C)C)N=C(c2ccc(OCCCO)cc2)O[C@H]1c1ccccc1N=[N+]=[N-] | 0.581 (inactive) |
| CCOC(=O)C[C@H]1[C@H](OC(=O)c2cc3ccccc3oc2=O)[C@@H](NC(=O)c2ccccc2)c2cc(OCCCO)ccc2N1C(=O)c1ccc2ccccc2n1 | 0.122 (inactive) |
| C=CCNC(=O)[C@@H]1[C@H]2C(=O)O[C@H](c3ccccc3)[C@H](c3ccccc3)N2[C@H](c2ccc(O)cc2)[C@@]12C(=O)N(C(=O)OCCOC)c1ccc(C#CCNC(N)=O)cc12 | -0.323 (inactive) |
| C=CCNC(=O)[C@H]1[C@@H]2C(=O)O[C@@H](c3ccccc3)[C@@H](c3ccccc3)N2[C@@H](c2ccccc2OCCO)[C@]12C(=O)Nc1ccc(C#CCC(C(=O)OC)C(=O)OC)cc12 | 2.62 (inactive) |
| CCOC(=O)C1=CC[C@@H](c2ccccc2)N(S(=O)(=O)c2ccc(C)cc2)[C@H]1c1ccccc1C | -0.134 (inactive) |
| O=C1O[C@H](c2ccccc2)[C@H](c2ccccc2)N2[C@H]1[C@@H](C(=O)N1CCCCCCC1)[C@]1(C(=O)Nc3ccc(C#CCCO)cc31)[C@H]2c1ccccc1OCCO | 0.757 (inactive) |
| C=C(C(=O)CC[C@@H](OC(=O)c1cccnc1)c1ccccc1OCCO)C(C)C | 0.208 (inactive) |
| O=C1C2C=CC(C(O)Cc3ccccc3)N(n3cnnc3)C2C(=O)N1Cc1ccccc1 (configuration not stated) | -0.533 (inactive) |
